Molecules are shown by their SMILES.

Common to all, as to assay type: functional
The test system of assay [1] is Plasmodium falciparum. Put plainly: GSK_TCMDC: Inhibition of Plasmodium falciparum 3D7 in whole red blood cells, using parasite LDH activity as an index of growth. Test compounds present at 2uM.
The subject of assay [2] is Plasmodium falciparum. Put plainly: GSK_TCMDC: Inhibition of Plasmodium falciparum Dd2 in whole red blood cells, using parasite LDH activity as an index of growth. Test compounds present at 2uM.
The test system of the next assay is HepG2. Put plainly: GSK_TCMDC: Percent inhibition of human HepG2 cell line. Test compounds present at 10uM.

By Inhibition is commonly meant the share of the control response that was lost under treatment. Consider `COc1ccc(C)c(Nc2ccnc(Nc3ccc(-c4cnc[nH]4)cc3)n2)c1.Cl`, for which the results for the Inhibition in the assay with Plasmodium falciparum [1], with Plasmodium falciparum [2] and in the assay on HepG2 were 97%, 6% and 40%, respectively.

For the compound `COc1ccc(CNCc2ccc(F)cc2)cc1-c1ccc(OC)c(S(=O)(=O)NCCN2CCCC2)c1.O=C(O)C(F)(F)F`, the Inhibition with Plasmodium falciparum [1] came to 100%; in the assay with Plasmodium falciparum [2], 88%; in the assay on HepG2, 24%.

For the compound `CCOc1ccc(C2CCN(CCCCNC(=O)c3ccc(NC(=O)c4ccc(Cl)cc4)cc3)CC2)c(Cl)c1`, the figures for the Inhibition in the assay on Plasmodium falciparum [1], in the assay with Plasmodium falciparum [2] and with HepG2 were 100%, 96% and 32%, respectively.

As for `Cc1ccc(NC(=O)NC2CCN(c3ccnc4cc(Cl)ccc34)CC2)cc1.O=C(O)C(F)(F)F`, the figures for the Inhibition with Plasmodium falciparum [1], with Plasmodium falciparum [2] and in the assay on HepG2 were 100%, 47% and 4%, respectively.

With `COc1ccc(S(=O)(=O)NC2CCN(CCNC(=O)Nc3cc(C)nc4ccccc34)C2)cc1` (stereo not given), the Inhibition in the assay with Plasmodium falciparum [1] is 88%; in the assay on Plasmodium falciparum [2], 41%; with HepG2, 0%.

With `CCN(CCCN1CCCCC1)c1cc(C)nc(Nc2cc(C)ccc2C)n1.O=C(O)C(F)(F)F`, the Inhibition in the assay on Plasmodium falciparum [1] was 93%; with Plasmodium falciparum [2], 42%; in the assay on HepG2, 34%.

For the compound `N#Cc1ccc(-c2ccc(C(=O)NCC3CCN(CCN4CCC(c5ccc6c(c5OCC(N)=O)CCCC6)CC4)CC3)cc2)cc1`, the Inhibition in the assay on Plasmodium falciparum [1] turned out to be 99%; in the assay with Plasmodium falciparum [2], 99%; in the assay on HepG2, 56%.

Regarding `O=C(Nc1ccc2oc(-c3ccc(Cl)cc3Cl)nc2c1)c1ccc([N+](=O)[O-])o1`, the Inhibition came out at 95% in the assay with Plasmodium falciparum [1], 78% in the assay on Plasmodium falciparum [2] and 39% in the assay on HepG2.

For the compound `CNC(=O)c1cc(Nc2nnc(-c3ccc(C)c(S(=O)(=O)NC4CCCCC4)c3)c3ccccc23)ccc1OC`, the Inhibition in the assay with Plasmodium falciparum [1] is on record as 87%; in the assay on Plasmodium falciparum [2] it was 61%; with HepG2, 0%.

On to `N=C(N)Nc1nc(-c2cccc(NC(=O)NCc3cccc4ccccc34)c2)cs1`, for which the Inhibition was found to be 100% in the assay with Plasmodium falciparum [1], 32% in the assay on Plasmodium falciparum [2] and 14% in the assay with HepG2.

`CC(O)C1CCCCN1C(=O)c1cccc(-c2cccc(-c3nc4cc(F)ccc4[nH]3)c2)c1` (stereo not given): the Inhibition in the assay with Plasmodium falciparum [1] is given as 100%; with Plasmodium falciparum [2], 99%; in the assay with HepG2, 42%.

Consider `COc1cc2nc(Nc3ccc4c(cnn4Cc4ccccc4)c3)nc(Nc3ccc4c(cnn4Cc4ccccc4)c3)c2cc1OC`, for which the Inhibition was found to be 99% in the assay on Plasmodium falciparum [1], 100% in the assay with Plasmodium falciparum [2] and 4% in the assay on HepG2.

For the compound `CN(C)c1nc2cc(-n3cnc4cc(-c5ccc(Cl)cc5)sc4c3=O)ccc2n1CCCN1CCCC1.O=C(O)C(F)(F)F`, the Inhibition with Plasmodium falciparum [1] came to 97%; in the assay on Plasmodium falciparum [2] it was 73%; in the assay on HepG2, 99%.

Consider `CN1CCC(N2CCN(Cc3ccc(-c4ccc(-c5nc6cc(F)ccc6[nH]5)s4)cc3)CC2)CC1.O=C(O)C(F)(F)F`, for which the Inhibition in the assay with Plasmodium falciparum [1] worked out at 100%; with Plasmodium falciparum [2], 100%; with HepG2, 62%.

In the case of `CN1CCN(c2cccc(-c3nnc(-c4ccc(OCC(=O)NCc5cccc(C(F)(F)F)c5)c([N+](=O)[O-])c4)o3)c2)CC1`, the Inhibition in the assay on Plasmodium falciparum [1] was 90%; with Plasmodium falciparum [2], 72%; in the assay with HepG2 it was 25%.

For the compound `Oc1cc(-c2cccc(C(F)(F)F)c2)nc(Nc2ccc(Cl)c(Cl)c2)n1`, the Inhibition worked out at 97% with Plasmodium falciparum [1], 97% with Plasmodium falciparum [2] and 57% in the assay with HepG2.

In the case of `Cl.Clc1ccc(CCNCCCCCCNCCc2ccc3c(c2)OCO3)cc1`, the Inhibition with Plasmodium falciparum [1] is on record as 91%; with Plasmodium falciparum [2] it was 11%; in the assay with HepG2, 23%.

For `COc1cc(CCNc2nc(NCc3ccccc3-c3ccccc3)nc(N3CCC(N)CC3)n2)ccc1O.O=C(O)C(F)(F)F`, the Inhibition with Plasmodium falciparum [1] was 100%; in the assay on Plasmodium falciparum [2] it was 70%; in the assay with HepG2, 25%.

For `CCN(CC)CCCNc1nccc(N2CCc3ncnc(Nc4ccc(OCc5cccc(F)c5)c(Cl)c4)c3C2)n1`, the results for the Inhibition with Plasmodium falciparum [1], in the assay on Plasmodium falciparum [2] and with HepG2 were 100%, 95% and 100%, respectively.

In the case of `O=C(Nc1nc2cc(S(=O)(=O)NCc3ccc(Cl)c(Cl)c3)ccc2n1CCCn1ccnc1)c1ccc(Cl)cc1.O=C(O)C(F)(F)F`, the Inhibition with Plasmodium falciparum [1] came out at 100%; in the assay with Plasmodium falciparum [2], 44%; with HepG2, 0%.

Turning to `Cl.Clc1ccc2c(NCCCCCCCCNc3ccnc4cc(Cl)ccc34)ccnc2c1`, the Inhibition in the assay on Plasmodium falciparum [1] is reported as 99%; in the assay on Plasmodium falciparum [2], 96%; in the assay on HepG2, 2%.

With `c1cncc(CN2CCCN(c3ccc4c(c3)CCN(Cc3ccc(-c5ncc[nH]5)cc3)CC4)CC2)c1`, the Inhibition was 99% in the assay with Plasmodium falciparum [1], 33% in the assay on Plasmodium falciparum [2] and 7% with HepG2.

As to `Cc1ccc2c(Cl)c(C(=O)N3CC(C)OC(C)C3)sc2c1` (stereo not given), the Inhibition is on record as 100% with Plasmodium falciparum [1], 98% with Plasmodium falciparum [2] and 4% in the assay on HepG2.

Turning to `CC(C)c1sc(N2CCN(C)CC2)nc1C(=O)NCCc1cccc(Cl)c1.O=C(O)C(F)(F)F`, the Inhibition in the assay on Plasmodium falciparum [1] was found to be 91%; in the assay on Plasmodium falciparum [2] it was 15%; with HepG2, 9%.

Regarding `COc1ccc(-c2cccc(NC(=O)c3ccc(Cl)cc3)c2)cc1CN1CCCN(C)CC1.O=C(O)C(F)(F)F`, the Inhibition with Plasmodium falciparum [1] is 100%; in the assay with Plasmodium falciparum [2], 95%; in the assay with HepG2, 29%.

For the compound `CC1(C)N=C(N)N=C(N)N1c1ccc(Oc2ccccc2)cc1.Cl`, the Inhibition in the assay on Plasmodium falciparum [1] is reported as 98%; in the assay on Plasmodium falciparum [2] it was 3%; in the assay on HepG2, 13%.

For `Cc1cccc2nc(-c3ccc(-c4ccc(CNCc5ccccc5)cc4)s3)[nH]c12.O=C(O)C(F)(F)F`, the values for the Inhibition with Plasmodium falciparum [1], with Plasmodium falciparum [2] and in the assay with HepG2 were 100%, 87% and 22%, respectively.

On to `CCNC(=O)Nc1cccc(-c2ccc(-c3nc4cccc(C)c4[nH]3)s2)c1`, for which the Inhibition was determined as 96% in the assay on Plasmodium falciparum [1], 20% in the assay with Plasmodium falciparum [2] and 32% in the assay with HepG2.

On to `COc1ccc(NC(=O)[C@H](Cc2ccccc2)Nc2cc(C)nc(NCCc3cccnc3)n2)cc1.O=C(O)C(F)(F)F`, for which the values for the Inhibition with Plasmodium falciparum [1], in the assay on Plasmodium falciparum [2] and with HepG2 were 98%, 5% and 11%, respectively.

Consider `COc1c(C2CCN(CCN3CCC(CNC(=O)c4ccc(-c5ccc(C#N)cc5)cc4)CC3)CC2)ccc2c1CCCC2`, for which the Inhibition with Plasmodium falciparum [1] is 100%; in the assay with Plasmodium falciparum [2] it was 100%; in the assay with HepG2, 96%.

For the origin of these results see ChEMBL document CHEMBL1157539, “Thousands of chemical starting points for antimalarial lead identification” (Nature, 2010).
